The list is not random: actives were taken first. Their share in the collection is about 3.5%.
TEAD-YAP block – TEAD-YAP interaction inhibition, primary screen, TEAD-YAP interaction inhibitor project, luminescence, HEK-TIYL cells; AID 1259422, 2018; TEAD-Gal4/YAP UAS-luciferase luminescence; actives 1.4% (n = 640,000); inhibition, % at 9.12 µM; in the data active = inhibition above about 32%
GPR151 activ – activators of human GPR151, primary screen, cell-based, PathHunter beta-arrestin, luminescence; PathHunter beta-arrestin GPR151 cells; AID 1508602, 2020; actives 1% (n = 650,000); G-protein coupled receptor 151 (Homo sapiens), Q8TDV0; activation, % at 11.2 µM; in the data active = activation above about 4.9%
Target sequence (Q8TDV0 whole entry, looked up): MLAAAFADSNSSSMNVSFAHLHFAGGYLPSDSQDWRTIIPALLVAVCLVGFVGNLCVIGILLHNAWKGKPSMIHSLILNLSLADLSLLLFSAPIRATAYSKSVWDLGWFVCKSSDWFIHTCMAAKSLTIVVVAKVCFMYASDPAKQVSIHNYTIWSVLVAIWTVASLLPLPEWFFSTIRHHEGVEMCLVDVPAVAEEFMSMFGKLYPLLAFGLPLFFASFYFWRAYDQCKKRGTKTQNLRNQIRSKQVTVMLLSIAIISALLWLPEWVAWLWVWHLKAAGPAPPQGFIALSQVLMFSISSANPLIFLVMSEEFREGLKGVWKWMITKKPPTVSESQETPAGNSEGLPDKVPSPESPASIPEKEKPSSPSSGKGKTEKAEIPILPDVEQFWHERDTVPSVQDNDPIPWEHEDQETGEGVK
MITF primary – MITF inhibitors, primary screen, biochemical, AlphaScreen, human; AlphaScreen MITF homodimerization, bead proximity signal; Microphthalmia-associated transcription factor (Homo sapiens), O75030; inhibition, % at 2.6 µM; actives 0.91% (n = 650,000); in the data active = inhibition above about 50%
FBW7 act – FBW7 E3 ligase activators, primary screen, biochemical, AlphaScreen, human. F-box/WD repeat-containing protein 7 (Homo sapiens), Q969H0. AlphaScreen FBW7–phospho-cyclin E peptide binding, activator screen. normalized activity (activation), % at 26.1 µM. actives 0.13% (n = 650,000). AID 1259310, 2017; in the data active = normalized activity above about 1.9%;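 also: purified mutant Fbw7 with reduced substrate affinity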
GPR151 confirm – GPR151 activators, triplicate retest, confirmation, cell-based, PathHunter beta-arrestin, luminescence. GPR151 PathHunter beta-arrestin cells, 90 min; % of EA-reagent control over plate median. 6,700 tested, under 10 active. shares compounds with GPR151 activ. activation, % at 11.2 µM;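 active = mean percent activation across replicates above the confirmation screen cutoff of 4.91%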
GPR119 ag – GPR119 activators in beta-arrestin cells, counter-screen for GPR151 activator project, cell-based, PathHunter beta-arrestin, luminescence, triplicate; shares compounds with GPR151 activ; 90 min; 0 = compound-well median, 100 = enzyme-acceptor control; activation, % at 11.2 µM; actives 0.3% (n = 6,700); AID 1508611, 2020;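 active = mean percent activation in the counterscreen above 29.09%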;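 also: counterscreen on off-target GPR119 to flag nonselective hits from the GPR151 activator screen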
A number is an active result; . = inactive; / = no result shown; ! = not confirmed by another sample.

SMILES	TEAD-YAP block	GPR151 activ	MITF primary	FBW7 act	GPR151 confirm	GPR119 ag
CC(C)Oc1ccc(C(=O)NC(=S)N2CCOCC2)cc1	.	13	.	.	.	.
CCOC(=O)/C(N=Nc1cc(Cl)c(OC)cc1OC)=C(\C)O	.	4.9	.	.	.	.
c1ccc(OCCNc2ncnc3nc(N4CCN(Cc5ccc6c(c5)OCO6)CC4)[nH]c23)cc1	.	.	.	.	/	/
COc1ccc(C(=O)Oc2ccc(C#N)cc2)cc1	.	6.7	.	.	.	.
Cc1ccc(NC(=O)C(=O)NCC(c2ccc3c(c2)OCO3)N2CCN(C)CC2)c(C)c1 (centres undefined)	.	6.5	.	.	.	.
CC(=O)Nc1cc(-c2cccc(Br)c2)nn1-c1ccccc1	.	5.3	.	.	.	.
Cc1ccccc1CN[C@H]1C[C@H]2C(=O)N[C@@H](CC(C)C)C(=O)N2C1	.	.	.	.	/	/
Cn1ncc2c(N3CCN(Cc4ccc5c(c4)OCO5)CC3)ncnc21	.	.	.	.	/	/
O=C(NC(=S)NC1CCS(=O)(=O)C1)c1ccccc1Br (centres undefined)	.	.	.	.	/	/
Cc1cc(C(C)(C)C)cc(S(=O)(=O)Nc2ccc3c(c2)C(=O)NC3=O)c1C	.	6.2	.	.	.	.
CCN(CC)CCCNC(=O)c1oc(=O)c2ccccc2c1-c1ccc(C)cc1	.	.	.	.	/	/
Cc1cc(C)c2c(c1)CC(C)(C)C(=O)C2=O	.	.	.	.	/	/
CN(Cc1ccccc1)CC(O)COc1ccc(CNCC2CC2)cc1 (centres undefined)	.	.	.	.	/	/
COc1ccc(NC(=S)Nc2ccc(S(=O)(=O)N3CCOCC3)cc2)c(OC)c1	.	5.2	.	.	.	.
CCc1ccc(NC2=C(Cl)C(=O)N(c3ccccc3OC)C2=O)cc1	.	.	.	.	/	/
COC(CN1C(=O)C(=O)/C(=C(/O)c2ccccc2)C1c1cccnc1)OC (centres undefined)	.	5.9	.	.	.	.
C=CCn1c(-c2ccccc2)cnc1SCC(=O)Nc1ccccc1	.	.	.	.	/	/
COc1ccc(-c2noc(COc3ccc4c(c3)OCO4)n2)cc1	.	5.1	.	.	.	.
CCCC(=O)Oc1ccc(C=O)cc1OCC	.	.	.	.	/	/
CCc1ccc2[nH]c3nc(N/N=C/c4ccc(O)cc4)nnc3c2c1	.	.	.	.	/	/
O=C(OCc1ccccc1)/C(=C/c1c[nH]c2ccccc12)[N+](=O)[O-]	.	5.5	.	.	.	.
Cc1ccc(NC(=O)C(C)N2C(=O)c3ccccc3C2=O)cc1C (centres undefined)	.	6.3	.	.	.	.
COc1ccc(N2C(=O)NC3CC2(C)Oc2c(OC)cccc23)c(OC)c1 (centres undefined)	.	6.7	.	.	.	.
COCCOC(=O)C1=C(N)Oc2c(oc(CO)cc2=O)C1c1c(F)cccc1Cl (centres undefined)	.	5.7	.	.	.	.
O=C(NCc1ccc(Cl)cc1)c1ccc(N2CC3CC(C2)c2cccc(=O)n2C3)c(NC(=S)Nc2ccc(Cl)cc2Cl)c1 (centres undefined)	.	.	.	.	/	/
SMILES	TEAD-YAP block	GPR151 activ	MITF primary	FBW7 act	GPR151 confirm	GPR119 ag
CC1CCc2c(sc(NC(=O)CN3C(=O)C4C5C=CC(C5)C4C3=O)c2C(N)=O)C1 (centres undefined)	.	.	.	.	/	/
C=CCOc1ccc(/C=C2\C(=O)NC(C)=C2C(=O)OC)cc1	.	5.2	.	.	.	.
O=C(NC1CCCC1)C(c1cccnc1)N(C(=O)c1ccco1)c1cccc(F)c1 (centres undefined)	.	.	.	.	/	/
Cn1nc(CC(=O)Nc2ccc3c(c2)OCO3)c2ccccc2c1=O	.	.	.	.	/	/
Cc1cc2nc(/C(C#N)=C/c3ccco3)[nH]c2cc1C	.	.	.	.	/	/
CS(=O)(=O)N1CCC(C(=O)N2CCC(O)(c3ccccn3)CC2)CC1	.	11	.	.	.	.
CC(=O)Nc1ccccc1NC(=O)CN(C)S(=O)(=O)c1ccc(C)cc1	.	.	.	.	/	/
CCOc1cc(S(=O)(=O)n2nnc3ccccc32)ccc1F	.	5.1	.	.	.	.
COc1cccn2c(C(=O)NCc3ccc(Cl)nc3)c(C(F)(F)F)nc12	.	.	.	.	/	/
Cc1cc(C)n(-c2ccc(NC(=O)C3CCN(Cc4cnc(C)s4)CC3)cc2)n1	.	5.8!	.	.	.	.
CCOC(=O)C1CCN(Cc2c(Cl)cccc2Cl)CC1	.	.	.	.	/	/
Cc1c(Cl)cccc1NC(=O)CSc1nccc(=O)[nH]1	.	5.3	.	.	.	.
Cc1ccc(NC(=O)C(CC(=O)O)C2CCCO2)cc1 (centres undefined)	.	19	.	.	.	.
Cc1cccc2sc(NC(=O)CN3C(=O)c4ccccc4C3=O)nc12	.	.	.	.	/	/
Cc1cccc(NC(=O)C2CCCN(S(=O)(=O)c3ccc4c(c3)oc(=O)n4C)C2)c1 (centres undefined)	.	.	.	.	/	/
O=C1C(N2CCCCC2)=C/C(=N/S(=O)(=O)c2ccccc2)c2ccccc21	.	.	.	.	/	/
CCc1cc2c(SCC(=O)Nc3sccc3C(N)=O)ncnc2s1	.	7.0	.	.	.	.
CCC1(CCC(=O)NCC(O)COc2cccc(OC)c2)CCC(=O)N1 (centres undefined)	.	.	.	.	/	/
CCOCCCN=C1Sc2nc3cc4c(cc3cc2CN1CC1CCCO1)OCO4 (centres undefined)	.	.	.	.	/	/
CC(C)CN1CCN(Cc2nc3ccccc3n2C)CC1CCO (centres undefined)	.	.	.	.	/	/
CC(C)CCNc1c(-c2ccccc2)c(=O)c1=O	.	6.9	.	.	.	.
Cc1ccc(N2CC(C(=O)Nc3ccccc3C(N)=O)CC2=O)cc1 (centres undefined)	.	.	.	.	/	/
COc1ccc(S(=O)(=O)N(C)C)c(Cl)c1Cl	.	16	.	.	.	.
COc1ccc(NC(=O)Cc2nc3ccccc3[nH]2)cc1	38	18	.	.	.	.
CC(C)C(=O)Nc1nnc(S(=O)(=O)N(C)c2ccc(Cl)cc2)s1	.	5.8	.	.	.	.
COc1cc(C2CC(c3cccs3)Nc3nnnn32)cc(OC)c1OC (centres undefined)	.	.	.	.	/	/
CC(NC(=O)CC1S/C(=N/N=C/c2ccco2)NC1=O)C(=O)O (centres undefined)	.	5.7	.	.	.	.
CCCCn1c(C)nc2c(sc3nc4c(cc32)COC(C)(C)C4)c1=O	.	9.0	.	.	.	.
Nc1ccccc1S(=O)(=O)Nc1ccccc1	.	5.0	.	.	.	.

Screening results as filed in PubChem.
